Laboratory results as given in PubChem BioAssay AID588855 (National Center for Advancing Translational Sciences (NCATS), 2011).
In all, about 410,000 compounds went through this assay and about 5,000 (1.2%) were called active. Not shown: some 13% with an inconclusive outcome. The sample holds actives, similar compounds and a random draw of the others, so the mix is not that of the screen. A number with no mark means an inactive call. Calls come from the whole dose curve; as a rule, active = well fitted inhibition curve with a large enough effect; inconclusive = small, poorly fitted or top-dose-only effect; inactive = no such curve, though single readings can be large or run the other way.

Assay: qHTS for Inhibitors of TGF-b; note: nearly all actives have a fitted effect of over 65% in size
Settings: HepG2 CAGA-GFP TGF-b/SMAD3 reporter, GFP fluorescence, 18 h, TGF-beta stimulated, 500 pg/mL final; series mostly up to 46.1 µM; activity, negative = inhibition: at the top concentration
How it was run: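 HEPG2 CAGA-GFP reporter cells (1000/well, DMEM with 1% FBS) received compounds, then recombinant TGF-beta at 500 pg/mL final for 18 hours at 37 degrees C. Per-cell GFP summed per well was normalised to unstimulated and stimulated DMSO controls before curve fitting.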
% is set by controls: 0 for no effect and ±100 for the full control effect; potency is the fitted concentration of half-maximal effect.

| SMILES | activity, negative = inhibition | Potency |
| --- | --- | --- |
| CCOc1c(Nc2cccc(Cl)c2)c(=O)c1=O | 0.843% | – |
| CCC(C)N1C(=O)S/C(=C/c2ccc(Sc3nc4ccccc4[nH]3)o2)C1=O (configuration not stated) | – | 11.2 µM (active) |
| O=C1NC[C@@H](Cc2ccc(O)cc2)N(CCc2cccc(F)c2)C1=O | 19% | – |
| CCn1c(=O)cc(OCC(=O)Nc2cc(Cl)c(OC)cc2OC)c2ccccc21 | -0.391% | – |
| C=CC[n+]1c(-c2ccc(C)cc2)csc1NNC(=O)Nc1ccccc1 | – | 11.2 µM (active) |
| COc1ccc(C(=O)c2c3ccc([N+](=O)[O-])cc3[n+]([O-])n2CCCN)cc1 | – | 8.91 µM (active) |
| COC(=O)c1cnn(-c2ccc(C(=O)Nc3ccc(OC(F)(F)F)cc3)cc2)c1N | -19.7% | – |
| Cc1cc(Br)ccc1NC(=O)Cn1cnc2sc(C)c(S(=O)(=O)N3CCN(C)CC3)c2c1=O | 5.55% | – |
| COc1ccc(C(F)(F)F)cc1NC(=O)c1sc2nc(-c3cccs3)ccc2c1N | 7.6% | – |
| Cc1cc(C)cc(-n2c(SCC(=O)NCC3CCCO3)nc3c([nH]c4ccccc43)c2=O)c1 (configuration not stated) | 2.07% | – |
| Cc1nc2sc(C)c(C)n2c(=O)c1S(=O)(=O)NCCc1ccc(Cl)cc1 | -6.27% | – |
| COc1ccccc1CC1(C)C(=O)Nc2ccc(OC(F)(F)F)cc21 (configuration not stated) | – | 20 µM (active) |
| COc1ccc(S(=O)(=O)n2nc(C)c(S(=O)(=O)N3CCCCCC3)c2C)cc1 | -19.1% | – |
| O=S(=O)(NCc1ccccn1)c1ccc(Br)s1 | 14.4% | – |
| COc1ccc(OCCCn2c(C)nc3cc(C)c(C)cc32)cc1 | -10.2% | – |
| O=C(Nc1cc(C(F)(F)F)ccc1Cl)c1ccc2c(c1)CCN2S(=O)(=O)c1ccccc1 | -3.22% | – |
| CCCOc1ccc(F)cc1-c1cc(C(=O)Nc2ccc(F)c(Cl)c2)[nH]n1 | – | 11.2 µM (active) |
| COc1ccccc1NC(=O)CC(NCCN(C)C)C(=O)O (configuration not stated) | 15.1% | – |
| CCn1c2ccccc2c2cc(CC(N)=O)ccc21 | 10.2% | – |
| CC(=O)N(CN1C(=O)C2CC=CCC2C1=O)c1cccc(Cl)c1 (configuration not stated) | -19.6% | – |
| Cc1ccc(-n2ncc(C(=O)NC3CC3)c2C2CCN(C(=O)OC(C)(C)C)CC2)c(C)c1 | 3.65% | – |
| COc1cccc2sc(N(CCCN(C)C)C(=O)CCS(=O)(=O)c3ccccc3)nc12 | – | 1.12 µM (active) |
| CC1CC(C)CN(CCOc2cccc3ccccc23)C1 (configuration not stated) | -4.16% | – |
| Cc1ccc(-c2nc3cccc(C)n3c2Nc2ccc3c(c2)OCCO3)cc1 | 8.92% | – |
| OC[C@@H]1O[C@H](n2cnc3c(SCc4ccccc4)ncnc32)[C@H](O)[C@H]1O | -27.6% | – |

| SMILES | activity, negative = inhibition | Potency |
| --- | --- | --- |
| COc1ccccc1NC(=O)c1cc(Cl)nnc1Cl | 2.59% | – |
| CCCCN(C)CCCNC(=O)CN1N=C(c2ccc(OC)cc2)CCC1=O | 0% | – |
| O=C(Nc1cc(C(F)(F)F)ccc1Cl)c1nc2ccccc2nc1N1CCCCC1 | 12.6% | – |
| CCOC(=O)c1c(S(=O)(=O)NCC(=O)Nc2ccc(Cl)c(C(F)(F)F)c2)c(C)n(C)c1C | – | 11.2 µM (active) |
| CC1=C(C(=O)N2CCOCC2)CC(CC(=O)NCCN2CCOCC2)C(=O)N1CCC1=CCCCC1 (configuration not stated) | 7.65% | – |
| CC1CC2=C(CC1/C=N/NC(N)=S)C(C)(C)CCC2 (configuration not stated) | – | 10 µM (active) |
| Cc1ccccc1C(=O)N(Cc1ccc(N(C)C)cc1)CC1CCCO1 (configuration not stated) | -0.952% | – |
| Cc1ccccc1CSc1nc2c([nH]c3ccccc32)c(=O)n1C | -9.83% | – |
| O=C(NNC(=O)c1ccc(-c2ccccc2)cc1)Nc1ccccc1 | -0.136% | – |
| COC(=O)c1c(NC(=O)c2cc(=O)c3c(C)cc(C)cc3o2)sc2c1CCCC2 | 5.83% | – |
| COc1ccc(C)cc1S(=O)(=O)N1CCN(S(=O)(=O)c2cc(C(=O)O)ccc2C)CC1 | – | 6.31 µM (active) |
| COc1ccc(-c2nc(Cn3c(=O)cc(C)c4c(C)nn(-c5ccccc5)c43)c(C)o2)cc1OC | 36.5% | – |
| c1ccc2cc3c(NCCN4CCOCC4)ccnc3cc2c1 | – | 3.98 µM (active) |
| CCCSC(=S)NC1CCS(=O)(=O)C1 (configuration not stated) | – | 11.2 µM (active) |
| Cc1cccc(NC(=O)C2CCCN(C(=O)NCc3ccccc3)C2)c1C (configuration not stated) | -10.4% | – |
| COc1ccc2nc(N3CCN(C(=O)c4ccc([N+](=O)[O-])o4)CC3)sc2c1 | – | 10 µM (active) |
| COc1cc(OC)cc(-c2nc3nc(C)c(CCC(=O)Nc4ccccc4)c(C)n3n2)c1 | -0.887% | – |
| Cn1c(=O)c2sccc2n2c(CCC(=O)NCc3ccccc3Cl)nnc12 | 8.53% | – |
| CC1=C(c2ccc(Cl)cc2)S(=O)(=O)N=C1N1CCN(c2cc(C)ccc2C)CC1 | 26.8% | – |
| CCOc1ccc2nc(C(=O)N3CCCC(C)C3)sc2c1 (configuration not stated) | 3.8% | – |
| COc1ccc(NC(=O)C(=O)NCc2ccco2)cc1 | 4.07% | – |
| CCOC(=O)N1CCC(NC(=O)c2cnn(-c3cccc(C)c3)c2C2CCN(C(=O)OC(C)(C)C)CC2)CC1 | -6.58% | – |
| Cc1oc(-c2ccccc2F)nc1CN1CCC(C(=O)NCCc2ccc(Cl)cc2)CC1 | -29% | – |
| COC(=O)c1nc(NC(=O)c2ccc(C(C)(C)C)cc2)n[nH]1 | -3.02% | – |
| Cc1c(C(=O)N(C)C)sc2c1c(=O)n(-c1ccc(F)cc1)c(=O)n2CC(=O)N(C)c1ccccc1 | 9.55% | – |

| SMILES | activity, negative = inhibition | Potency |
| --- | --- | --- |
| CCOc1ccc(C2C(C(=O)Nc3ccc(Cl)cc3)=C(C)Nc3nc(C(F)(F)F)nn32)cc1 (configuration not stated) | -20.7% | – |
| CCCCCCCCn1c2c(c(=N)c3c1CCC3)CCCC2 | – | 8.91 µM (active) |
| Cc1ccc(S(=O)(=O)/N=C2\C=C(NS(=O)(=O)c3ccc(C)cc3)C(=O)c3ccccc32)cc1 | – | 11.2 µM (active) |
| O=C(N/N=C\c1cccnc1)c1cc(-c2ccccc2)nc2c(Cl)cccc12 | 0% | – |
| Cc1ccc(C)c(N2CCN(c3ccc4cc(S(=O)(=O)N5CCC(C)CC5)ccc4n3)CC2)c1 | 15.4% | – |
| COC(=O)c1c(C)oc2ccc(N(C(=O)Oc3ccccc3)S(=O)(=O)c3ccccc3)cc12 | -0.887% | – |
| Cc1oc(-c2ccccc2)nc1Cn1c(SCc2cccc(C(F)(F)F)c2)nc2cccnc21 | – | 15.8 µM (active) |
| COc1ccc(C(=O)NCc2ccc(C)cc2)cc1S(=O)(=O)N1CCCC1 | -0.243% | – |
| Cc1ccc2nc(CNC(=O)c3ccccc3)[nH]c2c1 | -2.21% | – |
| COc1ccc(CNc2nc(-c3ccccc3)nn2C(=O)c2ccccc2OC)cc1 | 6.76% | – |
| COc1ccc(OC)c(-c2csc(-c3c(N)c(C(=O)c4ccccc4)n4ccccc34)n2)c1 | 9.43% | – |
| CCN(CC)c1nc(C#N)nc(OC)n1 | -4.06% | – |
| Cc1ccc(-c2cn3c(n2)sc2cc(C(=O)NCCCc4ccccc4)ccc23)cc1 | 19.4% | – |
| CCC(=O)N1CCc2cc(S(=O)(=O)NCCC(=O)Nc3cccc(C)c3C)ccc21 | 3.97% | – |
| Cc1cccc(OCCSc2nc3ccccc3n2CC(=O)N2CCCCC2)c1C | – | 12.6 µM (active) |
| CC(C)c1ccc(NC(=O)CN(C)S(=O)(=O)c2ccc3c(c2)c(=O)n(C)c(=O)n3C)cc1 | -16.7% | – |
| Cc1ccc(CC2(C)C(=O)Nc3ccc(OC(F)(F)F)cc32)cc1 (configuration not stated) | – | 15.8 µM (active) |
| CCc1ccc(NC(=O)c2cc(S(=O)(=O)N3CCCC(C)C3)cn2C)cc1 (configuration not stated) | -6.75% | – |
| CC(=O)c1ccc(N2CCN(C3C(=O)c4ccccc4N3C(C)=O)CC2)cc1 (configuration not stated) | 0% | – |
| Cc1cc(C)cc(NC(=O)CCCc2nc(-c3ccccc3Cl)no2)c1 | -1.85% | – |
| COC(=O)c1cc(C(=O)N(Cc2ccccc2)c2ccccn2)cc([N+](=O)[O-])c1 | 6.92% | – |
| Cc1ccc(-c2nnc(Nc3cccc(Br)c3)c3ccccc23)cc1S(=O)(=O)NCC1CCCO1 (configuration not stated) | -2.65% | – |
| COc1ccc(CCN2C(=O)C(C)=C(C)C2=O)cc1OC | 1.46% | – |
| CN(C)c1ccc(/C=C2\C=Cc3ccccc32)cc1Br | -2.44% | – |
| Cc1ccc(-c2nc3ccc(Br)cn3c2Cc2ccccc2C(F)(F)F)cc1 | – | 14.1 µM (active) |

| SMILES | activity, negative = inhibition | Potency |
| --- | --- | --- |
| Cc1ccc(CNC(=O)C2(C(F)(F)F)C/C(=C\CCO)CCCO2)o1 (configuration not stated) | -17.7% | – |
| CC(C)(C)c1ccc(C(=O)C[n+]2cccc3cc(Cl)ccc32)cc1 | -12.3% | – |
| COc1ccc(Cl)cc1NC(=O)c1sc2nc3c(cc2c1N)CN(C)CC3 | 0.0406% | – |
| CC(=O)Nc1ccc(C=CC(=O)c2ccc([N+](=O)[O-])cc2)cc1 | -0.532% | – |
| Cc1nc2cc(C(F)(F)F)ccc2n1CCNc1nc(-c2cc(Cl)c(N)c(Cl)c2)cs1 | – | 11.2 µM (active) |
| O=C(NCCCN1CCCCC1)c1ccc2c(c1)NC(=O)C(N1CCOCC1)S2 (configuration not stated) | -0.157% | – |
| O=C(CSc1ccccc1)Nc1nnc(/C=C/c2ccccc2)s1 | 4.29% | – |
| COc1ccc(CNc2nc(-c3ccc(Cl)cc3)nn2S(=O)(=O)c2ccc(C)cc2)cc1 | -14.6% | – |
| Cc1ccccc1CNC(=O)C(=O)NCC(c1cccs1)S(=O)(=O)c1cccs1 (configuration not stated) | 4.69% | – |
| CSc1ccc(CCNC(=O)c2cc(C)nc3c2c(C)nn3-c2cccc(F)c2)cc1 | -13.8% | – |
| CCOC(=O)c1ccc(NC(=O)CC2C(=O)N(c3ccccc3)C(=O)N2Cc2cccs2)cc1 (configuration not stated) | -2.46% | – |
| COc1ccc(N/C=C(\C2OC(=O)c3ccccc32)[N+](=O)[O-])cc1 (configuration not stated) | 0% | – |
| COc1ccc(OCCn2cc(C(=O)C3CCCCC3)c3ccccc32)cc1 | -6.4% | – |
| O=C(Nc1nnc(S(=O)(=O)N2CCCCCC2)s1)c1cccc(Br)c1 | – | 10 µM (active) |
| CCOc1ccc(CCNC(=O)Cn2nc(CC)n3c(cc4sc(CC)cc43)c2=O)cc1OCC | -29.1% | – |
| COc1ccc(/C=C/C(=O)Nc2ccc(C)cc2)cc1S(=O)(=O)N1CCOCC1 | -22.4% | – |
| Cc1onc(C(=O)NN)c1C(=O)N1CCN(C(c2ccccc2)c2ccccc2)CC1 | 3.15% | – |
| Cc1cc(C)c(/C=C/c2onc(C)c2S(=O)(=O)N2CCC(C(=O)Nc3ccc(Cl)cc3C)CC2)c(C)c1 | -0.14% | – |
| CC(Sc1oc(-c2ccco2)nc1S(=O)(=O)c1ccc(Br)cc1)c1ccccc1 (configuration not stated) | -17.3% | – |
| CCOc1ccc(OCCSc2nc3ccccc3n2CC(=O)O)cc1 | 6.92% | – |
| CCCCN(CC)C(=O)c1c[nH]c2ccc(S(=O)(=O)Nc3cccc(OC)c3)cc2c1=O | 2.08% | – |
| COc1cccc(-c2cccc(NC(=O)C3CCN(C4CCC4)CC3)c2)c1 | -0.372% | – |
